This is a sample that favours compounds with a hit; in the whole collection about 4.6% have one here.
D1 antagonist – Antagonist of Human D 1 Dopamine Receptor: qHTS | D(1A) dopamine receptor (Homo sapiens), P21728 | HEK293 TREx D1 cells, calcium flux, dopamine EC80; stronger effect = lower value | activity change, negative = inhibition, % at 10 µM | hit rate 3.2% among 360,000 | AID 504652, 2011; in the data active means activity change below about -30%
Target sequence (P21728 whole entry, looked up): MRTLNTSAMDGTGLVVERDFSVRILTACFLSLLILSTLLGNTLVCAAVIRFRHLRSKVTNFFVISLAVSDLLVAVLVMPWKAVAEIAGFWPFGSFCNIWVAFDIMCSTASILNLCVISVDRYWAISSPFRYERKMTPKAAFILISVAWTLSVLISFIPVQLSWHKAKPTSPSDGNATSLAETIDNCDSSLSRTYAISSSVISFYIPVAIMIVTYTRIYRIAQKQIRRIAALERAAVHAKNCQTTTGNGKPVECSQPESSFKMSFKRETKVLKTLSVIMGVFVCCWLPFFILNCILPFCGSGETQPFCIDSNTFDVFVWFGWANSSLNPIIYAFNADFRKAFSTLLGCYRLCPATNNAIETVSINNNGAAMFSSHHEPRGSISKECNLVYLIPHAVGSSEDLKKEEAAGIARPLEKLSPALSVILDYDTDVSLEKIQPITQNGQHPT
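Using tetracycline-induced force-coupled D1 Hek293 cells and a calcium dye, signals were followed for 180 s after compound, then for 180 s after EC80 dopamine, to detect inhibitors.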
D1 potentiator – Potentiators of Human D1 Dopamine Receptor: qHTS; D(1A) dopamine receptor (Homo sapiens), P21728; HEK293 TREx D1 cells, calcium flux, dopamine EC20 potentiation; potentiation, % at 10 µM; hit rate 0.036% among 360,000; AID 504651, 2011; in the data active means potentiation above about 30%
TRHR agonist – qHTS for Small Molecule Agonists and Allosteric Enhancers of Human TRH Receptor: Primary Screen for Agonists; Thyrotropin-releasing hormone receptor (Homo sapiens), P34981; TRHR cells, calcium flux fluo-8, FDSS agonist mode; activation, % at 2 µM; hit rate 0.18% among 360,000; AID 493084, 2011
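In this calcium-flux screen, cells bearing human TRHR are dye-loaded with fluo-8, baselined for 10 cycles, then exposed to library compounds; positive kinetic calcium responses during the agonist phase mark hits, with TRH as control.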
TRHR PAM – qHTS for Small Molecule Agonists and Allosteric Enhancers of Human TRH Receptor: Primary Screen for Enhancers. Thyrotropin-releasing hormone receptor (Homo sapiens), P34981. TRHR cells, fluo-8 calcium fluorescence, EC20 TRH enhancement. enhancement, % at 2 µM. hit rate 0.66% among 360,000. AID 493056, 2011; in the data active means enhancement above about 30%
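TRHR-expressing cells loaded with fluo-8 calcium dye were read kinetically (ex 480/em 530) during compound addition, then stimulated with an EC20 of TRH (10 nM final). Enhancement of the Gq-mediated intracellular calcium response was scored.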
D1 ag – Allosteric Agonists of the Human D1 Dopamine Receptor: qHTS; D(1A) dopamine receptor (Homo sapiens), P21728; HEK293 T-REx D1 cells, calcium flux, agonist mode; activation, % at 2 µM; hit rate 1% among 360,000; AID 504660, 2011
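Agonism was scored from calcium flux recorded over 180 s (1 read/s) after pintool compound addition, following a 10-cycle baseline. Cells were inducible force-coupled HEK293 TREx D1, plated overnight at 30 C and loaded with no-wash calcium dye.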
Large screens that a line does not name were inactive. Unless noted, no stated cut-off is given here; in the data, active means activation above about 30%; inactive means the rest.

O=C(NCc1ccccc1)/C(=C/c1cccc([N+](=O)[O-])c1)NC(=O)c1ccco1	none (no result: D1 potentiator)
Cc1ccc(S(=O)(=O)N2CCN(C(=O)COC(=O)/C=C/c3ccccc3)CC2)c(C)c1	none
CCN(Cc1ccccc1)S(=O)(=O)c1ccc(OC)cc1	D1 antagonist -34
Cc1ccc(-c2nc3c4ccccc4[nH]c(=O)n3n2)cc1	none
O=C(Nc1c(-c2ccccc2)nc2ccccn12)c1ccccc1	none
N#C/C(N=Nc1ccccc1O)=N\Nc1ccccc1O	D1 antagonist -59, D1 ag 36
CCCc1cc(=O)[nH]c(-n2[nH]c3c(c2=O)CCCC3)n1	D1 ag 67
CCN(CC(=O)NCc1ccc(F)cc1)C(=O)c1ccc(C)o1	TRHR PAM 32
CC1OC(O[C@H]2CC[C@]3(C)C4C=C[C@]56OC[C@@]7(CC[C@@H](C)[C@H](C)C75)[C@H](O)C[C@@]6(C)[C@]4(C)CC[C@H]3C2(C)C)C(OC2OC(CO)C(O)C(O)C2OC2OCC(O)C(O)C2O)C(O)C1O (some centres not stated)	TRHR agonist 48, D1 ag 244
COc1ccc(Br)cc1CNC(=O)c1ccc(-n2c(C)cc3c2CCC(C)C3)cc1 (configuration not stated)	none
CCN(CC)S(=O)(=O)c1ccc(Oc2ccc(S(=O)(=O)N(CC)CC)cc2)cc1	D1 ag 30.7
N#C/C(=C\c1ccc(N2CCCCC2)o1)C(=O)Nc1cccc(Br)c1	TRHR agonist 108, D1 ag 428
O=P(O)(CCc1ccccn1)CN1CCOCC1	none
Cc1cccc(NC(=O)Cn2c(=O)n(Cc3ccc4c(c3)OCO4)c(=O)c3ccccc32)c1	none
CNCCCOc1ccc(C(C)(C)c2ccccc2)cc1	D1 ag 53
COc1ccc(-c2noc(N3CCC(C(=O)Nc4ccccc4OC)CC3)n2)cc1	D1 antagonist -34
Fc1ccc(-n2cc(-c3ccccc3)c3c(=S)nc[nH]c32)cc1	D1 antagonist -40.6
CCOC(=O)c1c(CN2CCOCC2)oc2ccc(OC)cc12	D1 antagonist -45
Cc1ccc(OCC(=O)c2cc(C)n(Cc3cccs3)c2C)c([N+](=O)[O-])n1	TRHR PAM 39
Cc1cc(Cl)c(OCCCNCc2ccccc2)c(Br)c1	D1 ag 31.8
CC1=CC(=O)C=C(C)C1=NOS(=O)(=O)c1ccccc1	none
COc1cccc(CN(C)C(=O)c2ccc(Oc3ccccc3)cc2)c1OC	D1 ag 32
CCN(CC)c1ccc(/C=C/C(=O)C2C(=O)C=C(C)OC2=O)cc1 (configuration not stated)	D1 antagonist -79, TRHR agonist 222, TRHR PAM 40, D1 ag 246
COc1ccccc1NC(=O)Cn1c([N+](=O)[O-])cnc1C	none
CCOCCCNC(=O)C(c1ccc(Cl)cc1)N(Cc1ccc2c(c1)OCO2)C(=O)c1ccc(NC(C)=O)cc1 (configuration not stated)	none
COc1ccccc1CNc1ccc(-c2nc(-c3ccccn3)no2)cc1[N+](=O)[O-]	none
O=C(NCCc1ccc(Cl)cc1)c1ccc2c(c1)OCCO2	D1 antagonist -36.7
c1coc(CNc2ncnc3[nH]ncc23)c1	D1 antagonist -41
CCN(CC)c1ccc(NC(=O)c2ccc(Br)o2)c(C)c1	D1 ag 34.6
CCc1ccc(NC(=O)C2CCN(C(=O)[C@@H]3Cc4ccccc4CN3)CC2)cc1	D1 ag 32.0
COc1ccc(OCCSc2nnc(Cc3cccc4ccccc34)n2N)cc1	none
COc1ccc(C(=O)c2sc(Nc3cccc(OC)c3)c(C(=O)Nc3cccc(C)c3C)c2N)cc1	D1 antagonist -51, D1 ag 71
COC(=O)c1sc(N/N=C/c2ccc(C(C)C)cc2)nc1C	D1 antagonist -37.2 (no result: D1 potentiator)
O=C1CCc2ccc(OCCCCN3CCN(c4cccc(Cl)c4Cl)CC3)cc2N1	D1 antagonist -43.9 (no result: D1 potentiator, D1 ag)
Cc1cccc(OCC(=O)N(Cc2cccc(Cl)c2)Cc2ccco2)c1C	D1 ag 31
COc1ccccc1N1CCN(C(=O)c2cnc(N3CCCCC3)c3ccccc23)CC1	none
COc1ccc(CCNC(=O)Cc2c(C)c3cc4c(C)coc4cc3oc2=O)cc1OC	none
Cc1ccc(-c2oc3ccccc3c(=O)c2OCC(=O)O)cc1	none
CCc1ccc(-n2c(=O)c3c4c(sc3n(CC(=O)c3ccc(F)cc3)c2=O)CCC4)cc1	none
O=C(Nc1ccc(NC(=O)c2ccccc2Br)cc1)c1ccccc1	none
O=C(COC(=O)c1ccc(Br)cc1)Nc1cccnc1Cl	none
CCSc1nnc(NC(=O)C2C3C=CC(C3)C2C(=O)O)s1 (configuration not stated)	D1 antagonist -46
Cc1ccc(S(=O)(=O)c2nc(-c3cccs3)oc2SCc2ccc(F)cc2)cc1	none
COc1cccc(C(=O)CC2(O)C(=O)Nc3ccc(Cl)cc32)c1 (configuration not stated)	none
COc1ccc(C(=O)NC2CC2)cc1OC1CCN(Cc2cc(C)cc(C)c2)CC1	D1 antagonist -51
C/C(Cn1cnc([N+](=O)[O-])n1)=N\NC(=O)c1ccccc1	none
CCOC(=O)C1CCCN(CCC(=O)Nc2cccc(F)c2)C1 (configuration not stated)	none
COc1ccc(NC(=O)c2c(Nc3ccccc3)sc(C(=O)c3ccc(F)cc3)c2N)cc1	none
CC(C(=O)Oc1ccc2c(c1)OCO2)N1C(=O)c2ccccc2C1=O (configuration not stated)	D1 antagonist -40
Cc1cc(-c2cc(C(=O)NCc3ccccc3)on2)nc(NCC2CC2)n1	none
COc1cccc(-n2c(SC)nnc2-c2cnccn2)c1	D1 antagonist -45
CCOc1ccc(C(=O)Nc2ccc(NC(=O)c3ccccc3)cc2)cc1Br	none
COc1ccc(-n2nc3c(N4CCC(C(=O)NCc5cccc(F)c5)CC4)nnc(C)c3c2C)cc1	none
O=C1NC2(NN1c1ccccc1)C1CC3CC(C1)CC2C3 (configuration not stated)	D1 ag 43
O=C(CSc1nnc(Cn2c(=O)sc3ccccc32)n1-c1ccccc1)NCc1ccco1	TRHR PAM 40
Cc1nn(-c2ccc(Br)cc2)c(=O)c2ccccc12	none
CCc1ccc(-n2nc(C)c3c(C(=O)Nc4cccc(C(F)(F)F)c4)cc(C)nc32)cc1	D1 antagonist -35.3
COc1ccc(Nc2sc(C(=O)c3ccc(Cl)cc3)c(N)c2C(=O)Nc2ccccc2OC)cc1	D1 antagonist -50, D1 ag 78
CCCC(=O)Nc1ccc2nc(SCC(=O)Nc3ccc(N4CCOCC4)c(Cl)c3)sc2c1	none
Cc1cccc(CN(C(=S)Nc2c(C)cccc2C)c2cccnc2)c1	D1 antagonist -32.7
CCOc1ccc(/C=N/NC(=O)C(O)c2ccccc2)c(O)c1 (configuration not stated)	D1 antagonist -32.7
